Assay [1] in a line: NCI Yeast Anticancer Drug Screen. Data for the rad50 strain (AID 155).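 Further: 0% = growth of vehicle-only cultures of the same strain.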 Conditions: S. cerevisiae rad50 strain growth inhibition; at 50.0 µM; hits give high values. Summed up:
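Compounds were tested on a yeast strain with an engineered DNA damage repair alteration; the reported value is growth inhibition normalised to vehicle treatment.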

Assay [2] in a line: NCI Yeast Anticancer Drug Screen. Data for the mec2-1 strain (AID 157). Conditions: S. cerevisiae mec2-1 strain, at 50.0 µM, hits give high values. Summed up: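 Cells of the genetically defined mec2-1 yeast strain are incubated with test compound. Inhibition of growth is calculated against vehicle-treated controls.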
A short description of assay [3]: NCI Yeast Anticancer Drug Screen. Data for the sgs1 mgt1 strain (AID 161).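 Further: 0% = growth of cultures given vehicle only.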 Conditions: S. cerevisiae sgs1 mgt1 strain, at 50.0 µM, hits give high values. Summed up: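 Inhibition of yeast growth, normalised to vehicle-treated controls, is reported for a strain bearing genetic alterations in DNA damage repair.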
Assay [4] in a line: NCI Yeast Anticancer Drug Screen. Data for the cln2 rad14 strain (AID 165).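 Further: 0% = growth equal to vehicle treated cultures.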 To be noted: S. cerevisiae cln2 rad14 strain, at 50.0 µM, hits give high values. Summed up: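 The screen exposed genetically defined yeast (cln2 rad14) to test compounds and scored growth inhibition relative to vehicle-treated controls.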
Assay [5] is described as follows: NCI Yeast Anticancer Drug Screen. Data for the bub3 strain (AID 167). To be noted: S. cerevisiae bub3 mutant strain, at 50.0 µM, hits give high values. In short, it runs like this: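 Growth of a checkpoint-deficient yeast mutant is measured after compound exposure. Values represent inhibition relative to vehicle.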
Assay [6] can be described thus: NCI Yeast Anticancer Drug Screen. Data for the mlh1 rad18 strain (AID 175). To be noted: S. cerevisiae mlh1 rad18 strain growth inhibition; at 50.0 µM; hits give high values. In short, it runs like this:
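Compound-treated yeast growth, normalised to vehicle controls. Strain bears defined DNA repair mutations.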

Molecules are shown by their SMILES. This is part of a sample that, as a whole, favours compounds with a hit. Of some 79,000 tested, about 15% had one in any assay. A number with no mark means an inactive call. Activity calls are given as the source filed them. No stated cut-off is given here; in the data, active means growth inhibition above about 70%; inactive means the rest.

Take `CCOC(=O)/C(=C\c1ccccc1)C(=O)O`: the growth inhibition was -6.75% in assay [1]; -29.9% in assay [2]; -6.25% in assay [3]; 26% in assay [4]; -21.9% in assay [5]; -1.8% in assay [6].

Consider `Cc1cn(C2OC3COC2C3O)c(=O)[nH]c1=O` (stereo not given), for which the growth inhibition was -20.8% in assay [1]; 0.55% in assay [2]; 10.7% in assay [3]; 27.2% in assay [4]; -6% in assay [5]; -4.75% in assay [6].

With `CCC(=O)/C=C/c1ccccc1O`, the growth inhibition was 11.6% in assay [1]; 9.55% in assay [2]; 31.4% in assay [3]; 17.4% in assay [4]; 20.4% in assay [5]; 13.3% in assay [6].

`Nc1nc(-c2ccccc2)[nH]c(=O)n1`: the growth inhibition was -3.3% in assay [1]; -0.45% in assay [2]; -37% in assay [3]; -62.8% in assay [4]; -22.4% in assay [5]; -33% in assay [6].

In the case of `COC(=O)C(=[N+]=[N-])C(=O)c1ccccc1`, the growth inhibition is 10.1% in assay [1]; 1.05% in assay [2]; -1.3% in assay [3]; 4.65% in assay [4]; -3.6% in assay [5]; 6.9% in assay [6].

Turning to `CCCCOC1NC(=O)Oc2ccccc21` (stereo not given), the growth inhibition is -9.35% in assay [1]; 4% in assay [2]; -3.15% in assay [3]; -28.5% in assay [4]; -4.95% in assay [5]; 15.1% in assay [6].

Regarding `CC[N+](CC)(CC)CCC[n+]1ccc(/C=N\O)cc1`, the growth inhibition was 3.1% in assay [1]; -1.6% in assay [2]; -16.4% in assay [3]; -8.25% in assay [4]; -0.8% in assay [5]; -6.25% in assay [6].

`O=C(c1ccc2c(c1)OCO2)C(O)c1ccc(Cl)cc1` (stereo not given): the growth inhibition in assay [1] was 2.85%; in assay [2] it was 3.9%; in assay [3] it was 1.85%; in assay [4] it was -16.1%; in assay [5] it was -4.75%; in assay [6], 5%.

Regarding `O=[N+]([O-])c1cccc(S(=O)(=O)NC2c3ccccc3Oc3ccccc32)c1`, the growth inhibition is 22% in assay [1]; -3.65% in assay [2]; 26.9% in assay [3]; 21.4% in assay [4]; -10.7% in assay [5]; 24.8% in assay [6].

As for `Cc1csc2nc(-c3cccs3)nn12`, the growth inhibition in assay [1] is 0.75%; in assay [2] it was -15.4%; in assay [3] it was 7.4%; in assay [4] it was -1.55%; in assay [5] it was -7.15%; in assay [6], -9.1%.

Take `CCCCCCC(=O)OC[n+]1ccc2c(C)c3[nH]c4ccc(OC)cc4c3c(C)c2c1`: the growth inhibition was 87% (active) in assay [1]; 91.2% (active) in assay [2]; 89.8% (active) in assay [3]; 88.7% (active) in assay [4]; 86% (active) in assay [5]; 91.1% (active) in assay [6].

Turning to `O=c1/c(=C/c2cccc([N+](=O)[O-])c2)sc2nc3ccccc3n12`, the growth inhibition in assay [1] was -9.95%; in assay [2], -12.7%; in assay [3] it was -18.1%; in assay [4] it was -4.65%; in assay [5], -10.1%; in assay [6] it was -12.7%.

For `Cc1cc2[nH]c3c(C#N)c(O)c(C(C)C)c(=O)n3c2cc1C`, the growth inhibition was -1.05% in assay [1]; 7.8% in assay [2]; 11.6% in assay [3]; 1.35% in assay [4]; 10.8% in assay [5]; 11.2% in assay [6].

In the case of `C/C(=N\[N+](C)(C)C)c1ccc2ccccc2c1`, the growth inhibition in assay [1] is 9.65%; in assay [2] it was -2.45%; in assay [3], -1.6%; in assay [4], 5.5%; in assay [5] it was -6%; in assay [6], -9.6%.

On to `CC(=O)Nc1ccc(S(=O)(=O)O)c(C(F)(F)F)c1`, for which the growth inhibition in assay [1] was 17.1%; in assay [2] it was 21.1%; in assay [3] it was 12.6%; in assay [4], -8%; in assay [5] it was 26.5%; in assay [6] it was 11.4%.

Regarding `CC(=O)/C=C/C1=C(C)CCCC1(C)C` (tested in a mixture with another compound), the growth inhibition in assay [1] was 19.7%; in assay [2], 1%; in assay [3], 9.2%; in assay [4] it was -3.25%; in assay [5], 24.3%; in assay [6] it was 5.7%.

As for `CC(=O)NC1C(OCC(=O)NC(C)C(=O)NC(CCC(=O)NCCCCCNc2ccc([N+](=O)[O-])c3[nH]c4ccccc4c(=O)c23)C(N)=O)C(O)C(CO)OC1(C)OCc1ccccc1` (stereo not given), the growth inhibition was -7.65% in assay [1]; -3.35% in assay [2]; 1.05% in assay [3]; 21.2% in assay [4]; -12.1% in assay [5]; 18.1% in assay [6].

Take `O=S(=O)(Nc1nc2ccccc2nc1N1CCCCCC1)c1ccccc1`: the growth inhibition is -7.25% in assay [1]; -8.35% in assay [2]; 20.5% in assay [3]; 4.7% in assay [4]; 7.65% in assay [5]; -23.8% in assay [6].

With `Clc1ccc2c(c1)nc(-c1ccccn1)n2CCc1ccncc1`, the growth inhibition in assay [1] was 3.75%; in assay [2], 0.05%; in assay [3], 2.4%; in assay [4], -16.4%; in assay [5], -13.4%; in assay [6], 13.8%.

For `CCOC(=O)CCOc1ccccc1`, the growth inhibition in assay [1] is 8%; in assay [2], 9.1%; in assay [3], 8.45%; in assay [4], 3.8%; in assay [5] it was -0.85%; in assay [6] it was 22.8%.

These data come from PubChem BioAssay (NCI).
